# Measurements reported in PubChem BioAssay (EPA / NIEHS).
# Inconclusive results are not listed. The source made the active and inactive calls. The calls were made as follows: active = hit-call score of the fitted dose curve at least 0.9, where 1 is the maximum; inconclusive = response in the unintended direction; inactive = score below 0.9.
# Assay: TOX21_TR_RXR_BLA_Antagonist_Followup_viability: Viability Assessment in the Tox21 Thyroid Hormone Receptor beta Retinoid X Receptor alpha (RXRa) Antagonism Beta-lactamase (BLA) Follow-Up Assay (AID 2283979)
# Source text: GeneBLAzer RXRa-UAS-bla HEK293T assay (RXRa-bla) (ThermoFisherScientific Catalog No. K1697) was run in qHTS 1536 well format as a secondary assay for specificity of response in the TOX21_TR_GH3_LUC_Agonist assay.TOX21_TR_RXR_BLA_Antagonist_Followup_viability is a component of the TOX21_TR_RXR_BLA_Antagonist_Followup assay. This component measures cell viability using the CellTiter-Glo Luciferase-coupled ATP quantitation.The assay component endpoint TOX21_TR_RXR_BLA_Antagonist_Followup_viability was analyzed with bidirectional fitting relation to DMSO as the negative control and baseline of activity. Using a type of viability reporter, loss-of-signal activity can be used to understand changes in viability. To generalize the intended target to other relatable targets, this assay endpoint is annotated to cell cycle, where the subfamily is cytotoxicity.
# Cell Media Required: Growth (90% DMEM/F-12, 10% Fetal Bovine Calf Serum, 100U/ml Penicillin, 100 ug/ml Streptomycin), Assay (10ng/mL sodium selenite, 10 ug/mL humanapo-transferrin, 10 uM ethanolamine, 10 ug/mL insulin, 500 ug/mL bovine serum albumin (BSA))Assay Protocol: RXRa-bla cells were seeded at 2,500/well in 6 uL of the assay medium containing phenol red-free DMEM with 2% charcoal-stripped FBS in 1,536-well black-wall/clear-bottom plates (Greiner Bio-One North America) usinga Multidrop Combi dispenser. After5-h incubation at 37C/5% CO2 for cell attachment, 23 nL of follow-up compounds dissolved in DMSO, 11 concentrations in triplicate, and the positive control (9-cis retinoic acid) were transferred to the assay plates using a Pintool station. The assay plates were incubated at 37C/5% CO2 for 16h. One microliter of LiveBLAzer FRET-B/GCCF4-AM substrate (Life Technologies) was added to each well using an FRD. After 2-h incubation at room temperature, the fluorescence intensity was measured using an Envision plate reader (Perkin Elmer). Data were expressed as the ratio of 460:530 nm.
row,Structure (SMILES),outcome
1,C[C@]12CC[C@H]3[C@@H](CCC4=C(Cl)C(=O)CC[C@@]43C)[C@@H]1CC[C@@H]2O,inactive
2,CC[n+]1ccccc1,inactive
3,O=C(N[C@@H]1N=C(c2ccccc2F)c2cccc3c2N(CC3)C1=O)c1cc2ccccc2[nH]1,inactive
4,CCN(CC)CCO[C@H]1CC[C@@]2(C)C(=CC[C@@H]3[C@@H]2CC[C@]2(C)C(=O)CC[C@@H]32)C1,inactive
5,CCC(COC(=O)c1cc(OC)c(OC)c(OC)c1)(c1ccccc1)N(C)C (stereo not drawn),inactive
6,CN1C(=O)[C@@H](NC(=O)c2cc3ccccc3[nH]2)N=C(c2ccccc2)c2ccccc21,inactive
7,O=c1oc2ccccc2c(O)c1Cc1c(O)c2ccccc2oc1=O,inactive
8,COC1=CC(=O)O[C@@H](/C=C/c2ccc3c(c2)OCO3)C1,inactive
9,CC[C@]1(O)CC[C@H]2[C@@H]3CCC4=CCCC[C@@H]4[C@H]3CC[C@@]21C,inactive
10,CC(=O)[C@H]1CC[C@H]2[C@@H]3CC[C@@H]4C[C@H](O)CC[C@]4(C)[C@H]3CC[C@]12C,inactive
11,C=CC[C@]1(O)CC[C@H]2[C@@H]3CCC4=CC(=O)CCC4=C3C=C[C@@]21C,inactive
12,CC[C@H]1C[C@H]2[C@@H]3CCC4=CC(=O)CC[C@@H]4[C@H]3CC[C@]2(C)[C@H]1O,inactive
13,O=C1OC2(c3cc(Br)c(O)cc3Oc3c2cc(Br)c(O)[c]3[Hg])c2ccccc21 (stereo not drawn),inactive
